High-throughput results from PubChem BioAssay.
EBV LMP1 NFkB – Epstein-Barr LMP1 NF-kappaB reporter inhibition; 350,000 compounds, 0.69% hits; inhibition, % at 12.5 µM; LMP1-induced NF-kappaB luciferase reporter cells, luminescence; in the data active means inhibition above about 41%; inconclusive means no clear call, values can overlap the other calls;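 further: 0% = neutral control wells and 100% = reference inhibitor control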
EWS-Fli block – blocks EWS/Fli oncoprotein-driven transcription | A673 NR0B1-luciferase reporter, viability-normalised | inhibition, % at 12.6 µM | 350,000 compounds, 0.67% hits | AID 651661;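 active means mean inhibition of at least 50% after viability correction, with every replicate also passing that limit; inconclusive means mean reaches 50% but only one of two replicates passes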;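 further: firefly luciferase signal divided by Alamar Blue viability fluorescence both relative to DMSO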
PAX8 inh HTS – PAX8 transcriptional activity inhibition; RMG-I TPO-luciferase reporter, SteadyGlo, 24 h; inhibition, % at 12.6 µM; 360,000 compounds, 1.2% hits; AID 652154;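 active means mean replicate inhibition at least 60% with every replicate also reaching 60%; inconclusive means only one of the two criteria is met; inactive means mean below 60% and not all replicates reaching 60%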;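 further: luciferase light reporting Pax8 driven TPO promoter activity; plate controls were median of neutral control wells for no effect and mitoxantrone controls for full effect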
TROY NFkB inh – TROY signaling inhibition; 360,000 compounds, 0.98% hits; inhibition, % at 10 µM; Q293 LMP1-TROYcd NF-kB luciferase reporter, 4 h;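 active means compounds whose plate-normalised and pattern-corrected inhibition of the luciferase reporter signal at the single screening dose is 50% or more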
LGR2 antag – blocks bursicon-induced cAMP signaling via Drosophila LGR2; HEK293 LGR2, CRE-luciferase, bursicon-stimulated, 4 h; inhibition, % at 9.99 µM; 380,000 compounds, 0.35% hits; AID 720647;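 active means drop in luminescence signal, shown as inhibition above about 50% in the replicate tests, limit read from the data, passing the limit was not always enough; inconclusive means probably only some replicates passing the limit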;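 further: agonist challenge used bursicon conditioned medium at about half maximal strength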
TWEAK Fn14 block – blocks TWEAK-Fn14 interaction in a reporter cell assay; AID 1159606; 360,000 compounds, 2% hits; inhibition, % at 10 µM; TWEAK-stimulated Fn14 reporter cells, luciferase luminescence, 8 h; in the data active means inhibition above about 50%
The depositor's hits bear a star; ? = inconclusive; . = no result shown. In the library only some 3.2% were active in any assay of this set; here they are far more common.

SMILES	EBV LMP1 NFkB	EWS-Fli block	PAX8 inh HTS	TROY NFkB inh	LGR2 antag	TWEAK Fn14 block
COc1ccc2c(c1)C(C)=CC(C)(C)N2S(=O)(=O)c1ccc(NC(C)=O)cc1	18.4	47.7	63.7*	21.4	4.1	7.5
CCOC(=O)c1sc2nc(C)nc(NCc3ccccc3)c2c1C	51.6*	5.6	-9.9	15.6	-1.6	-10.8
CNC(=O)C[C@@H]1CC[C@H]2[C@@H](COc3ccc(NC(=O)c4ccccc4Cl)cc3C(=O)N2C)O1	.	-24.0	-43.3	.	2.1	.
C[C@H](CO)N1C[C@H](C)[C@@H](CN(C)C(=O)CC2CC2)Oc2cc(-c3cccnc3)ccc2S1(=O)=O	.	-7.1	.	.	3.5	.
C[C@@H]1CCCCO[C@@H](CN(C)C(=O)c2ccncc2)[C@H](C)CN([C@@H](C)CO)C(=O)c2cc(NC(=O)c3ccncc3)ccc2O1	.	.	4.2	.	4.6	.
O=C(NCc1cccnc1)/C(=C/c1ccc(-c2ccc(Cl)cc2)o1)S(=O)(=O)c1ccccc1	-51.7	69.0*	.	75.8*	99.0*	100.3*
O=c1[nH]c(CN2CCN(c3ccc(O)cc3)CC2)nc2scc(-c3ccc(Cl)cc3)c12	14.7	59.8*	?	22.4	-15.3	8.7
COc1ccc(CN(C)C[C@H]2Oc3ccc(NC(=O)NC(C)C)cc3C(=O)N([C@@H](C)CO)C[C@@H]2C)cc1	.	.	-7.1	.	19.9	.
Cc1ccc(-n2c(SCC(=O)O)nc3sc4c(c3c2=O)CCCC4)cc1	-5.3	16.3	3.6	-0.2	-6.1	10.4
CC(=O)N1CCN(c2cc(-c3ccccc3)nc3cc(-c4cccc(Cl)c4)nn23)CC1	-2.4	19.5	2.7	33.6	20.0	54.9*
O=C(COC(=O)c1ccccc1NCCO)NCC1CCCCC1	15.8	-21.7	-49.0	23.7	-28.0	50.1*
CCOC(=O)N1CCN(Cc2nc(N)nc(Nc3ccc(Oc4ccccc4)cc3)n2)CC1	-0.1	.	.	15.1	.	51.7*
Nc1ccc2ccc(NS(=O)(=O)N3CCCCC3)cc2c1	.	55.9*	3.3	.	-0.4	.
O=[N+]([O-])c1ccc(/C=N/N=C/c2ccc([N+](=O)[O-])o2)o1	-17.1	?	47.3	-60.9	82.4*	83.9*
COc1ccc(N2C(=O)CN=C2Nc2nc(C)cc(C)n2)cc1	2.0	.	76.3*	-54.4	.	-4.0
CCOC(=O)[C@H]1[C@H]2COc3ccc(C)cc3[C@@H]2N2C(=O)CN(Cc3ccc(OC)cc3)C(=O)[C@@]12C	44.8*	8.6	-8.6	-9.2	6.6	0.5
Cc1noc(C)c1S(=O)(=O)Nc1ccc2c(c1)C(=O)N([C@@H](C)CO)C[C@H](C)[C@H](CN(C)Cc1ccc3c(c1)OCO3)O2	.	4.0	.	.	3.6	.
CO[C@H]1CC[C@@H]2CCN(C)C(=O)[C@@H](C)[C@H](OC)CN(C)C(=O)c3cc(C#N)ccc3OC[C@@H]1O2	.	-0.6	0.0	.	8.1	.
COc1ccc(-c2cc3nc(NCc4ccc(N(C)C)cc4)n(C)c(=O)c3s2)cc1OC	.	8.9	5.9	25.7	74.2*	79.9*
C/C=C/c1ccc([C@H]2[C@@H](CN(C)C(=O)C3CC3)N(C(=O)CC)[C@H]2CO)cc1	.	-6.6	7.3	.	-12.4	.
Cc1nc2c(-c3ccc(Cl)cc3)cnn2c(N)c1-c1ccc(F)cc1	-57.3	0.8	-114.9	79.6*	2.7	94.5*
Cc1ccc(S(=O)(=O)N(C)C[C@@H]2Oc3cc(Br)ccc3S(=O)(=O)N([C@H](C)CO)C[C@@H]2C)cc1	.	-3.2	7.4	.	-8.1	.
COc1cc(/C=N\NC(=O)c2ccc(-c3ccccc3)cc2)cc(OC)c1OC(C)=O	.	.	99.6*	-0.6	-30.2	-12.8
Cc1nn(-c2ccccc2)nc1C(=O)Nc1nnc(C(F)(F)F)s1	10.1	0.4	11.4	52.1*	8.9	10.9
COc1ccc(/C=C2\SC(=S)N(CCC(=O)N3CCCCC3)C2=O)cc1	5.7	11.7	2.0	13.8	-0.5	50.5*
SMILES	EBV LMP1 NFkB	EWS-Fli block	PAX8 inh HTS	TROY NFkB inh	LGR2 antag	TWEAK Fn14 block
Cc1ccc(N=Cc2ccc[nH]2)c(O)c1	-24.5	.	.	75.7*	.	42.4
O=C(CCN1N=C(c2ccccc2)CCC1=O)NCC1COc2ccccc2O1 (stereo not given)	1.3	3.3	20.2	11.7	2.5	74.7*
COc1ccc2oc(=N)c(C(=O)Nc3ccccc3)cc2c1	-26.6	.	.	-20.5	.	22.2
CCC(=O)N1CCN(c2ccc(-n3c(=O)ccc4cnc5ccc(-c6cnc7ccccc7c6)cc5c43)cc2C(F)(F)F)CC1	.	45.5	71.0*	.	32.6	.
COc1ccc(C(=O)N2CC(=O)Nc3ccccc32)cc1S(=O)(=O)N1CCOCC1	-8.7	-3.6	-3.6	-8.2	-23.3	-2.1
CCS(=O)(=O)CCSc1nc2ccccc2s1	-2.9	.	.	-1.9	.	-8.1
O=[N+]([O-])c1ccc(N/N=C/c2sc(N3CCOCC3)nc2-c2ccccc2)c(S(=O)(=O)Nc2ccc(Cl)cc2)c1	55.1*	38.0	102.2*	59.2*	5.1	60.7*
